Only some compounds are listed: those with a hit (about 19% of all), similar ones and a draw of the others.
HepG2 tox-1: counter-screen for TGF-b inhibitors: cytotoxicity in HepG2 cells; HepG2 CAGA-GFP viability, ATP luminescence, 18 h; Potency, µM (doses to about 46.1 µM), for inactives: top-dose activity change, negative = cytotoxicity, hits mostly cytotoxic; actives 0.76% (n = 410,000); further: potency means the concentration at half of the fitted maximal effect
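HepG2 CAGA-GFP cells (1000/well, DMEM with 1% FBS) received compound, then TGF-beta at 500 pg/mL final, and were incubated 18 hours at 37 degrees C. Viability was read by CellTiter-Glo luminescence. Media-only wells were set as complete cell-killing and DMSO as no toxicity.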
TGFb SMAD3 inh: inhibitors of TGF-b signaling. HepG2 CAGA-GFP TGF-b/SMAD3 reporter, GFP fluorescence, 18 h; TGF-beta stimulated, 500 pg/mL final. AID 588855. actives 1.2% (n = 410,000). Potency, µM (series often up to 46.1 µM), for inactives: top-dose activity, negative = inhibition, actives largely listed as inhibitors; further: potency means the concentration at half of the fitted maximal effect; on the % scale 0 is the no-effect control and ±100 the full control effect; nearly all actives have a fitted effect of over 65% in size
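GFP signal (ex488/em500-530) from TGF-beta-stimulated HEPG2 CAGA-GFP cells, 500 pg/mL final, 18 h at 37 degrees C in DMEM plus 1% FBS, normalized to unstimulated and DMSO-stimulated controls.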
TDP1 cell noCPT: qHTS for Inhibitors of human tyrosyl-DNA phosphodiesterase 1 (TDP1): qHTS in cells in absence of CPT; DT40 Tdp1-/- hTDP1 cells, no CPT, ATP luminescence, 48 h; Potency, µM (titrated, usually from 46.2 µM), without a hit: top-dose activity change, negative = growth inhibition, hits mostly inhibitors; actives 15% (n = 420,000); AID 686978, 2013; further: potency means the concentration at half of the fitted maximal effect; on the % scale 0 is the no-effect control and ±100 the full control effect; nearly all actives have a fitted effect of over 55% in size
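Stably hTDP1-transfected Tdp1-null chicken DT40 cells were treated with library compounds minus camptothecin and grown for at least 48 hr at 37 °C, after which cellular ATP was quantified by luminescence.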
TDP1 cell CPT: DT40-hTDP1 cell growth loss with CPT | actives 12% (n = 420,000) | Potency, µM (series often up to 46.2 µM), without a hit: top-dose activity change, negative = growth inhibition, hits mostly inhibitors | AID 686979 | chicken DT40 Tdp1-/-;hTDP1 cells + 20 nM CPT, ATP luminescence, 48 h; further: potency means the concentration at half of the fitted maximal effect; on the % scale 0 is the no-effect control and ±100 the full control effect; nearly all actives have a fitted effect of over 55% in size
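Cell growth measured by CellTiter-Glo luminescence after a minimum 48 h, 37 C compound exposure with 20 nM CPT in Tdp1-knockout DT40 cells stably expressing hTDP1, seeded 400/well; qHTS titration format.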
IL1B secr inh: blocks inflammasome-driven IL-1 beta release; activity change, % at 57.5 µM; actives 4.7% (n = 360,000); AID 743279; THP-1 LPS/ATP IL-1B secretion, AlphaLISA, 16 h; active compounds read low; in the data active means activity change below about -50%; inconclusive means mostly about -30% to -49%; further: on the % scale 0 is the no-effect control and ±100 the full control effect
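Secreted IL-1B measured by AlphaLISA bead assay after 16 h compound exposure of THP-1 cells; compounds (final up to 57.5 uM) added 1 h before LPS (250 ng/mL) and ATP (1.25 mM) stimulation; lower signal means less secretion.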
TDP1 block: TDP1 (human) enzyme inhibition; recombinant TDP1, AlphaScreen DNA substrate cleavage; Potency, µM (titrated, usually from 130 µM), without a hit: at the highest dose activity change, negative = inhibition, hits mostly inhibitors; actives 0.28% (n = 350,000); further: potency means the concentration at half of the fitted maximal effect; on the % scale 0 is the no-effect control and ±100 the full control effect; nearly all actives have a fitted effect of over 40% in size
Target sequence (Q9NUW8 whole entry, looked up): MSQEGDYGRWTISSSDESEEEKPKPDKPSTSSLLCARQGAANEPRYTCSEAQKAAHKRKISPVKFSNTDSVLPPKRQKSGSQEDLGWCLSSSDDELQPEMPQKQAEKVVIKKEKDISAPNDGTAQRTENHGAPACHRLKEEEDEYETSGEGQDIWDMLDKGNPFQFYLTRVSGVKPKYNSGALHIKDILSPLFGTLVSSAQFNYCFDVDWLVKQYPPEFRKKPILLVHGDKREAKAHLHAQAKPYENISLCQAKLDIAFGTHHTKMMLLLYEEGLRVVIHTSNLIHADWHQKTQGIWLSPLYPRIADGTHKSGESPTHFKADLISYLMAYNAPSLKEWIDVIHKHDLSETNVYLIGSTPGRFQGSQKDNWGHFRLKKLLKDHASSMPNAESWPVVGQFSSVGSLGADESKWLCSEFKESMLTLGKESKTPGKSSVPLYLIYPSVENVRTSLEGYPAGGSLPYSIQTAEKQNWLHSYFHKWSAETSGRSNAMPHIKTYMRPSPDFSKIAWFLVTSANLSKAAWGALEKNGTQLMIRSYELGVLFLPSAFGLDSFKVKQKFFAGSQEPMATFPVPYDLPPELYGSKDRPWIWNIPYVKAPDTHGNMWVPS
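Here, a 5' biotin and 3' phosphotyrosine-FITC DNA oligonucleotide reports Tdp1 activity: intact substrate bridges AlphaScreen beads, while cleavage leaves a 3' phosphate and drops signal. All incubations at room temperature.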
TGFb CAGA inh: TGF-b pathway inhibition, cherry-pick retest | shares compounds with TGFb SMAD3 inh | Potency, µM (top dose mostly 46.1 µM), for the others: at the top dose activity, negative = inhibition, most hits filed as inhibitors | actives 63% (n = 1,600) | HepG2 CAGA-GFP TGF-b reporter, GFP fluorescence, 18 h; cells stimulated with TGF-beta, 500 pg/mL; further: potency means the concentration at half of the fitted maximal effect; on the % scale 0 is the no-effect control and ±100 the full control effect; nearly all actives have a fitted effect of over 65% in size
HepG2 tox-2: HepG2 cytotoxicity, TGF-b inhibitor counterscreen. Potency, µM (top dose mostly 46.1 µM), for the others: at the top dose activity, negative = cytotoxicity, usual class: inhibitors. actives 27% (n = 1,600). HepG2 CAGA-GFP viability, ATP luminescence, 18 h; cells stimulated with TGF-beta, 500 pg/mL. shares compounds with TGFb SMAD3 inh; further: potency means the concentration at half of the fitted maximal effect; on the % scale 0 is the no-effect control and ±100 the full control effect; nearly all actives have a fitted effect of over 70% in size
CCL64 TGFb inh: orthogonal confirmation of TGF-b inhibitors in CCL64 cells. shares compounds with TGFb SMAD3 inh. CCL64 CAGA-GFP reporter, TGF-b stimulated, GFP fluorescence, 18 h. AID 720536. actives 41% (n = 1,600). Potency, µM (highest dose often 46.1 µM), without a hit: at the top dose activity, negative = inhibition, usual class: inhibitors; further: potency means the concentration at half of the fitted maximal effect; nearly all actives have a fitted effect of over 65% in size
COP TGFb inh: TGF-b inhibition validated with COP promoter; HepG2 COP-GFP TGF-b reporter, GFP fluorescence, 18 h; cells stimulated by added recombinant TGF-beta; actives 3% (n = 1,600); Potency, µM (doses to about 46.1 µM), for inactives: at the highest dose activity, negative = inhibition, most hits filed as inhibitors; shares compounds with TGFb SMAD3 inh; further: potency means the concentration at half of the fitted maximal effect; nearly all actives have a fitted effect of over 70% in size
* marks the source's active call; other numbers are inactive results; ? = inconclusive; nt = no result given; ! = a repeat was not active; [ ] = another dose, or the depositor's remark. Unless noted, the call rests on the fitted dose curve; in most records, active means well fitted curve in the direction sought with a large enough effect; inconclusive means small, poorly fitted or top-dose-only effect, or another doubt; inactive means no such curve, though single readings can be large; an effect the other way counts as inactive or inconclusive.

SMILES	HepG2 tox-1	TGFb SMAD3 inh	TDP1 cell noCPT	TDP1 cell CPT	IL1B secr inh	TDP1 block	TGFb CAGA inh	HepG2 tox-2	CCL64 TGFb inh	COP TGFb inh
CC(C)(C)[C@H]1C=C(C(N)=O)O[C@@H](OCc2ccc(CO)cc2)C1	1.6%	-16.6%	-4.2%	4.6%	37.0	0.0%	nt	nt	nt	nt
O=C(NCc1ccco1)c1nc2c(nnn2Cc2ccccc2Cl)c(=O)[nH]1	-34.3%	2.82µM*	?	?	2.8	7.7%[56.1 µM]	5.8µM*	?	8.2µM*	26.9%
O=C(NCc1ccc2c(c1)CCN2C(=O)c1ccccc1)c1cc2ccccc2[nH]1	0.4%	14.2%	?	?	nt	2.5%	nt	nt	nt	nt
CC(C)C(=O)N1CCN(c2ccc(NC(=O)c3ccc([N+](=O)[O-])o3)cc2)CC1	-37.3%	?	11.6µM*	2.06µM*	-104.0*	6.0%	5.8µM*	10.3µM*	?	-21.9%
CCn1nc(C)cc1C(=O)Sc1ccc(C)cc1	-7.4%	-14.5%	?	?	?	nt	nt	nt	nt	nt
COc1ccccc1NC(=O)c1nc(S(=O)(=O)Cc2ccccc2)ncc1Cl	-39.7%	4.47µM*	1.64µM*	1.3µM*	-102.3*	4.6%	2.91µM*	5.8µM*	2.06µM*	14.6µM*
Cc1cc(Cl)ccc1N=c1ssnc1Cl	-23.0%	7.94µM*	16.4µM*	13µM*	?	3.3%	23.1µM*	?	?	4.2%
Cc1ccc(S(=O)(=O)N[C@H]2COC(=O)CC=C[C@@H](C)[C@H]3C=C[C@H](O)[C@@H](COC(=O)CC=C[C@H]2C)O3)cc1	nt	nt	nt	nt	nt	1.6%[21 µM]	nt	nt	nt	nt
CN(c1ccccc1)S(=O)(=O)c1ccc(NC(=O)c2nc(S(C)(=O)=O)ncc2Cl)cc1	5.62µM*	5.62µM*	0.581µM*	0.651µM*	-95.6*	3.8%	2.91µM*	4.11µM*	1.84µM*	6.51µM*
CCn1c(SCC(=O)Nc2ccc3c(c2)OCO3)nnc1C(C)C	5.0%	4.8%	11.3%	0.6%	-7.8	-11.7%	nt	nt	nt	nt
O=C(NC(=S)Nc1ccc([N+](=O)[O-])cc1O)C1CCCCC1	-35.7%	11.2µM*	-9.4%	-8.9%	?	0.0%	16.4µM*	?	19.3%	27.8%
Cc1cccc(CS(=O)(=O)c2ncc(Cl)c(C(=O)NCc3ccc4c(c3)OCO4)n2)c1	14.1µM*	7.94µM*	4.61µM*	2.91µM*	-96.4*	-0.3%	5.8µM*	13µM*	2.91µM*	?
CN(C(=S)NC(=O)c1ccc(Cl)cc1)C1CCCCC1	-25.1%	-21.9%	?	?	19.5	-6.0%[56.1 µM]	nt	nt	nt	nt
CCOC(=O)C1=C(CC)Nc2ccccc2N=C1NC(=O)Nc1ccc(Cl)c(Cl)c1	-36.0%	7.08µM*	2.59µM*	2.91µM*	-73.9*	0.5%	18.4µM*	?	6.51µM*	81.0%
COc1ccccc1C(=O)COC(=O)Cn1nc(C)c([N+](=O)[O-])c1C	6.1%	-0.6%	13.0%	13.3%	15.6	nt	nt	nt	nt	nt
Cc1ccc(NC(=O)c2nc(S(=O)(=O)Cc3ccccc3C)ncc2Cl)cc1C	15.8µM*	7.08µM*	1.64µM*	1.46µM*	-100.2*	0.2%	3.26µM*	10.3µM*	3.66µM*	?
CCOC(=O)/C(C#N)=N/Nc1ccc(S(=O)(=O)Nc2cc(OC)nc(OC)n2)cc1	-13.3%	-19.1%	-21.0%	6.7%	15.9	nt	nt	nt	nt	nt
COc1ccc(C)cc1N=Nc1ccc(O)c2ncccc12	-33.6%	7.08µM*	2.59µM*	3.26µM*	-9.5	10.5%	6.51µM*	-15.9%	2.31µM*	7.7%
O=[N+]([O-])c1ccc(S(=O)(=O)c2cccc(C(F)(F)F)c2)nc1	12.6µM*	6.31µM*	0.651µM*	2.59µM*	-102.4*	nt	3.66µM*	7.31µM*	2.59µM*	16.4µM*
COc1ccc(C(CCNCc2ccc(F)cc2)c2ccc(F)cc2)cc1 (centres undefined)	7.94µM*	2.82µM*	?	?	-28.4	2.8%	?	16.4µM*	?	?
CCCC(=O)N1CCN(c2ccc(NC(=O)c3ccc([N+](=O)[O-])o3)cc2Cl)CC1	11.2µM*	5.62µM*	5.8µM*	0.92µM*	-110.5*	1.3%	3.66µM*	13µM*	23.1µM*	?
CCOC(=O)c1ccc(NC(=O)c2nc(S(=O)(=O)Cc3ccccc3)ncc2Cl)cc1	6.31µM*!	3.55µM*	1.3µM*	0.461µM*	-104.7*	7.7%	4.61µM*	6.51µM*	2.31µM*	13µM*
CCCCN(CCCC)C1=C(C(=O)c2ccccc2)N(C)S(=O)(=O)c2ccccc21	-21.0%	11.5%	?	?	nt	nt	nt	nt	nt	nt
C(=C\c1ccccc1)/CN1CCN(C(CCc2ccccc2)c2nnnn2C2CCCC2)CC1 (centres undefined)	-2.5%	11.2µM*	?	18.4µM*	?	nt	20.6µM*	?	?	59.8%
COc1cccc(S(=O)(=O)N(C)C[C@H]2OCc3cn(nn3)CCCC(=O)N([C@@H](C)CO)C[C@@H]2C)c1	-11.8%	0.4%	22.0%	-3.2%	-19.6	nt	nt	nt	nt	nt
